High-throughput results (PubChem BioAssay)
IP6K1 inh: inhibitors of human IP6K1. Q92551. IP6K1 kinase, ADP-Glo luminescence, 2 h; active compounds read low. activity change, % (series mostly up to about 58 µM). actives 0.81% (n = 140,000). AID 1645851; in the data active = activity change below about -25%; note: % is set by controls: 0 for no effect and ±100 for the full control effect
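ADP-Glo luminescence measures ADP made by human IP6K1 during a 2 h RT reaction with ATP/IP6 (mix at 1.3 mM/130 uM); top library doses 57.5 and 19.1 uM final.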
KDM5B inhibitor: blocks human KDM5B histone demethylase activity | Q9UGL1 | KDM5B demethylase, FDH-coupled NADH fluorescence (FDH is formaldehyde dehydrogenase) | Potency, µM (top dose mostly 57.7 µM), usual class: inhibitors | actives 2.6% (n = 220,000); active = well fitted inhibition curve with a large enough effect; inconclusive = small, poorly fitted or top-dose-only effect; inactive = no such curve, though single readings can be large or run the other way; note: potency is the fitted concentration of half-maximal effect; 0% is about no effect; nearly all actives have a fitted effect of over 70% in size
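Measured: NADH fluorescence change, 30 min, RT. System: KDM5BΔAP 200 nM final, H3K4me3 peptide, α-KG, Fe(II), ascorbate, NAD⁺ plus FDH, pH 7.5 HEPES. Compounds: titrated, 10 min pre-incubation with enzyme.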
* hit, by the source's call; i = inactive; ? = inconclusive; . = no result given. An excerpt weighted towards active compounds, which were near 2.8% of everything screened.

SMILES | IP6K1 inh | KDM5B inhibitor
COc1ccc(CCC(=O)N[C@@H]2CN(c3ncccn3)C[C@H]2CN(C)C)cc1 | -1 | 22µM*
CCCn1nnnc1CN1CCCC1c1ccc(OC)c(OC)c1 (stereo unspecified) | . | i
O=C(CSc1ccccc1)N1CCCC2(C1)Nc1cccnc1NC2=NC1CCCC1 (stereo unspecified) | 7 | 28µM*
c1cncc(-c2ccnc(N3CCCOC(Cn4cccn4)C3)n2)c1 (stereo unspecified) | -17 | 25µM*
Cc1ccc(NC(=O)O[C@@H]2CO[C@H]3[C@@H]2OC[C@@H]3Nc2nccc(-c3ccccc3)n2)cc1 | 4 | 28µM*
O=C(NC1CCN(Cc2cccc(-c3cccs3)c2)CC1)c1ccccn1 | -7 | .
CCc1noc(-c2cccn3c(CNC(=O)Cc4ccccc4Cl)nnc23)n1 | 14 | 20µM*
CC(C)N1CC[C@H](c2nc3ccc(C#N)cc3[nH]2)C1 | 9 | ?
CC1Sc2ccc(S(=O)(=O)NC3CCN(Cc4ccccc4)CC3)cc2NC1=O (stereo unspecified) | . | i
Cc1nc2cnccn2c1C(=O)NCc1cccc(Cl)c1 | -1 | .
O=C(c1ccc(C(F)(F)F)cc1)N1CCCC2(CNc3ncccc3[S+](=O)([O-])N2)C1 (stereo unspecified) | 23 | .
CC(=O)OCC1=C(C(=O)O)N2C(=O)[C@@H](NC(=O)CSc3ccncc3)[C@H]2SC1 | -42* | .
Cc1ccc(-c2ccc3nnc(CNC(=O)C4CCCCC4)n3n2)cc1C | -7 | ?
Cc1cccc(/C=C/c2nc3ccccc3c(=O)n2-c2ccc(C(=O)O)cc2)c1 | . | i
COc1ccccc1-c1[nH]nc2ncc(-c3ccccc3C)nc12 | 25 | 32µM*
COCCn1ccc2c(C3=CCOCC3)nc(-c3cccc(C(N)=O)c3)cc21 | 15 | 32µM*
Cc1cn2nc(C(=O)NCc3cccnc3)cc2c(N2CCCC2)n1 | -14 | i
CSCC[C@@H]1NC(=O)c2cc(NC(=O)c3ccc4ccn(C)c4c3)ccc2NC1=O | -14 | 25µM*
Cc1nc(NCCCNC2CCCCC2)c2cnn(C)c2n1 | . | i
O=C(Oc1ccc(F)cc1)c1nc(SCc2ccccc2F)ncc1Cl | -16 | ?
CC(C)c1noc(-c2cccn3c(CNC(=O)c4cccc(F)c4)nnc23)n1 | 0 | 25µM*
O=C1NC2(CCN(Cc3ccccc3)C2)COc2ccccc21 (stereo unspecified) | 5 | 40µM*
COc1ccccc1N1CCN(c2ccc(NC(=O)c3ccc(C)cc3)cc2C(=O)O)CC1 | 8 | i
O=C(NCc1ccnc2[nH]ccc12)c1cccc(Cl)c1 | 3 | 35µM*
CN(C)c1cccc(-c2cc3c(cn2)CN(Cc2ccncc2)CCN3)c1 | -17 | ?
SMILES | IP6K1 inh | KDM5B inhibitor
Cc1nc2ncccn2c1C(=O)N1CCC2(CCCN(C)C2=O)C1 (stereo unspecified) | -10 | 28µM*
CCn1c(NC(=O)CCc2nc(-c3ccsc3)no2)nc2ccccc21 | . | i
COc1cc(NC(=O)c2cc3c(N4CCSCC4)nc(C)cn3n2)c(OC)cc1Cl | 5 | ?
Cc1ccc(-n2nnnc2C(C)(C)N2CCOCC2)cc1 | . | i
Cn1ccc2cc(-c3ccc4ncn(Cc5ccccn5)c(=O)c4n3)ccc21 | -8 | i
CC(C)N1C(=O)C2(CCN(C(=O)Cc3c[nH]c4ccccc34)CC2)C1c1ccccc1 (stereo unspecified) | 4 | .
CC1(C(=O)NCc2ccc(F)cc2)CCCc2cnc(Nc3cccnc3)nc21 (stereo unspecified) | -7 | i
O=C(NCc1ccccc1)C1CCCN(c2ccnc3ccnn23)C1 (stereo unspecified) | 13 | .
CN1Cc2cccn2CC1CNC(=O)C1(S(=O)(=O)c2ccc(Cl)cc2)CC1 (stereo unspecified) | 14 | 14µM*
Cn1cc(CN2CCNc3cc(-c4ccccc4)ncc3C2)cn1 | -7 | ?
Cc1noc(C)c1-c1cnc(Nc2ccc(F)c(Cl)c2)c2c1CCO2 | 19 | 18µM*
O=C1Cc2c(-c3cccc(CO)c3)n[nH]c2CN1c1ccccc1 | 15 | i
COc1cccc(CNC(=O)c2c(C)oc3ccn(Cc4ccc(F)cc4)c(=O)c23)c1 | 25 | ?
Cc1ccc(C(=O)OCc2ccc(C#N)cc2)cc1 | . | i
COc1ccc(OC)c(NC(=O)C2CC(=O)N(c3n[nH]c4cccc(F)c34)C2)c1 (stereo unspecified) | -2 | 32µM*
O=C(NCCc1ccc(Cl)cc1)c1nc(-c2ccc(F)cc2)c2ccccn12 | -1 | 25µM*
Cc1ccc(CCNC(=O)c2cc3c(N4CCSCC4)nc(C)cn3n2)cc1 | -15 | ?
COc1ccc(-c2cc3c(=O)n(CCNC(=O)c4ccc5c(c4)OCO5)ccn3n2)cc1 | -12 | 6.3µM*
O=C(NCc1cccnc1)c1nc2sccn2c1-c1ccc(F)cc1 | 17 | .
COc1ccccc1-c1ccc(CN2CCC(N[S+](=O)([O-])c3ccc(C)cc3)C2)cc1 (stereo unspecified) | 25 | .
CN(C)CCOc1cccc2c1c(NC(=O)c1ccn[nH]1)nn2-c1ccc(F)cc1 | 3 | ?
CCN1CCN(CCNC(=O)CCC[C@@H]2[C@H]3CCCN4CCC[C@@H](CN2C(C)=O)[C@@H]34)CC1 | 0 | i
Cc1nc(N2CCN(c3ccccc3F)CC2)[nH]c(=O)c1CCC(C)C | . | i
c1cn(-c2ccc(Oc3nn[nH]n3)cc2)c(-c2cc3n(n2)CCNC3)n1 | 2 | 18µM*
O=C(c1ccccc1F)N1CCCC2(C1)C(=NC1CCCC1)NC(=O)N2c1cccnc1 (stereo unspecified) | -9 | i
SMILES | IP6K1 inh | KDM5B inhibitor
c1ccc(-c2cc3c(ccn3Cc3ccncc3)c(N3CCOCC3)n2)cc1 | -8 | 7.9µM*
Cc1noc(C)c1-c1cc2cc(CO)oc2c(N2CCN(c3ccccn3)CC2)n1 | 16 | ?
Cc1ccc(-c2cn(C3CCN(C(=O)c4ccc(Cl)cc4)CC3)c(=O)[nH]2)cc1 | 0 | ?
CN1C(=O)c2cccn2CC1CNC(=O)c1cc(-c2ccccc2)n[nH]1 (stereo unspecified) | 13 | i
Cc1noc([C@@H]2CN(Cc3ccncc3F)C[C@H]2CO)n1 | -3 | i
O=C(Nc1ccc2c(c1)OCCO2)C1(CCO)CCN(c2ncccn2)C1 (stereo unspecified) | 7 | ?
Cn1ncc2c(C(=O)NCC3CC3)cc(-c3ccc(Cl)nc3)nc21 | 5 | .
S=C(NCCSc1ccc(Cl)cc1)Nc1ccccc1 | . | i
CC1CCN(c2nc3c(c(=O)n(C)c(=O)n3C)n2CC(=O)C23CC4CC(CC(C4)C2)C3)CC1 | . | i
CN(C)C[C@@H]1CN(c2ccccn2)C[C@H]1NC(=O)NC1CCCCC1 | 9 | 32µM*
O=C1NC2(CCN(C(=O)c3ccccc3F)C2)N=C1c1ccccn1 (stereo unspecified) | -8 | ?
Cc1ccccc1S(=O)(=O)N1CCN(C2CCN(Cc3ccccn3)C2=O)CC1 (stereo unspecified) | 11 | i
COC(=O)[C@@H]1Cc2c([nH]c3ccccc23)[C@H]2C[C@H](N3CCCCC3)C[C@@H](c3ccccc3F)N21 | 0 | i
CC(C)C(=O)N1Cc2ccccc2CC2(CCCCN2Cc2ccncc2)C1 (stereo unspecified) | -9 | i
CNC(=O)c1cccc(-c2cnc3[nH]cc(CC(=O)N(C)C)c3c2)c1 | -2 | i
COc1ccccc1Nc1nc2nccc(-c3ccco3)c2c(=O)[nH]1 | . | i
Cc1cc(N2CCCCC2)nc(Nc2ccc(NC(=O)Cc3ccccc3)cc2)n1 | . | i
COc1ccc(-c2nc(S(=O)(=O)c3ccc(C)cc3)c(N3CCCCC3)o2)cc1 | -2 | ?
N#Cc1ccc(CN2CCCC3(COc4ccccc4C(=O)N3)C2)cc1 (stereo unspecified) | 17 | 35µM*
c1csc(CN2Cc3[nH]cnc3C[C@H]2c2nc(-c3ccc4ccccc4c3)no2)c1 | 33 | 28µM*
